A selection: hits, their analogues and other compounds. The true share with any hit is near 2.3%.
FUS yeast rescue – rescues growth of FUS-expressing yeast; Potency, µM (top dose mostly 76.6 µM), usual class: activators; 0.24% of 390,000 active; S. cerevisiae FUS-expressing, growth rescue, OD600, 24 h;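 further: plate controls were DMSO vehicle for no effect and reference control for full effect; nearly all actives have a fitted effect of over 55% in size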
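Compound concentration series was pinned onto galactose-induced FUS-expressing yeast seeded at OD 0.005. Plates sat 24hr at 30C; absorbance at 600 nm gave growth. DMSO served as background control.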
aSyn yeast inh – rescues yeast growth from alpha-synuclein toxicity; Yeast expressing alpha-synuclein, growth rescue, BacTiter-Glo, 24 h; Potency, µM (highest dose often 46.1 µM), for the others: at the highest dose growth rescue (activation), actives largely listed as activators; 0.14% of 370,000 active; further: % of control where 0% means no effect; nearly all actives have a fitted effect of over 65% in size
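Readout is rescue of growth in alpha-synuclein-expressing yeast, so inhibitors of toxicity appear as activators. Growth after 24 hr at 30 deg C in galactose medium is quantified by luminescence.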
Abeta yeast res – compounds reversing amyloid beta toxicity in yeast | yeast expressing A-beta42, growth rescue, OD600, 48 h; response scale: 0% DMSO, 100% iron-clioquinol control | 0.063% of 410,000 active | Potency, µM (series often up to 46.1 µM), actives largely listed as activators; further: nearly all actives have a fitted effect of over 55% in size
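Yeast A-beta toxicity model in growth medium with pinned compounds, 48 h at 30 C; growth read as absorbance at 600 nm. Normalized to FeCl3/clioquinol equimolar mix (positive) and DMSO (negative).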
TDP-43 yeast inh – inhibitors of TDP-43 toxicity in yeast; TDP-43 expressing yeast growth rescue, BacTiter-Glo, 24 h; AID 652104; Potency, µM (top dose mostly 46.1 µM), for the others: at the highest dose growth rescue (activation), hits mostly activators; 1.8% of 410,000 active; further: % of control where 0% means no effect; nearly all actives have a fitted effect of over 50% in size
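Readout is BacTiter-Glo luminescence of cell growth, so inhibitors register as activators. TDP-43-expressing yeast at OD600=0.02 in galactose medium, after raffinose pregrowth to mid-log, were incubated with compound for 24 hr at 30 deg C.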
uPA generation – blocks generation of uPA at the cell surface; 0.31% of 330,000 active; Potency, µM (top dose mostly 38.3 µM), for inactives: at the highest dose activity change, negative = inhibition, actives largely listed as inhibitors; cell surface uPA generation assay, qHTS; active means well fitted inhibition curve with a large enough effect; inconclusive means small, poorly fitted or top-dose-only effect; inactive means no such curve, though single readings can be large or run the other way; tested in mouse RAW 264.7 cells; further: on the % scale 0 is the no-effect control and ±100 the full control effect; nearly all actives have a fitted effect of over 55% in size
Chronic BCR inh – inhibitors of chronic active B-cell receptor signaling; Potency, µM (titrated, usually from 46.1 µM), for inactives: at the highest dose activity change, negative = inhibition, actives largely listed as inhibitors; 0.05% of 340,000 active; ABC-DLBCL IkBa-CBG/CBR reporter, luminescence ratio, 4 h; active means well fitted inhibition curve with a large enough effect in the signal ratio, with a control signal flat, not every such curve was filed as active; inconclusive means small, poorly fitted or top-dose-only effect, or effect the other way, or a change in a side signal; the % refers to the signal ratio;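 further: plate controls were basal doxycycline-induced cells for no effect and cells given 10 µM MG132 for full effect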
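Cell line TMD8 (human ABC DLBCL), stably expressing tet-inducible CBG68-IkBa fusion and CBR; IMDM/0.5% FBS; cpd up to 46 uM; dox induction, 4 h, 37C/5% CO2; dual luminescence; green/red ratio; MG132 control.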
* marks the source's active call; other numbers are inactive results; i = inactive; u = inconclusive; x = not tested or not shown; [ ] = remark or other dose. Unless noted, the call rests on the fitted dose curve; in most records, active means well fitted curve in the direction sought with a large enough effect; inconclusive means small, poorly fitted or top-dose-only effect, or another doubt; inactive means no such curve, though single readings can be large; an effect the other way counts as inactive or inconclusive. Potency means the concentration at half of the fitted maximal effect.

SMILES	FUS yeast rescue	aSyn yeast inh	Abeta yeast res	TDP-43 yeast inh	uPA generation	Chronic BCR inh
COc1ccc(OCc2nnnn2-c2ccccc2)cc1	i	7%	i	7%	x	5%
CCc1ccc2oc(C(=O)Nc3cccnc3)c(C)c2c1	i	-2%	i	-9%	u	-1%
CC(=O)Nc1ccc(Nc2ncc([N+](=O)[O-])c(Nc3ccc(NC(C)=O)cc3)n2)cc1	i	-13%	i	-2%	11%	4%
Oc1ccc(C23CC4CC(CC(C4)C2)C3)cc1O	i	2.8µM*	u	6.3µM*	u	-6%
Cc1cc(C(=O)NC2CCCc3ccccc32)ccc1[N+](=O)[O-] (stereo unspecified)	i	-1%	i	u	4%	u
O=C(CSc1ccccc1)NCCc1ccc(F)cc1	i	-3%	i	-2%	-5%	2%
Cc1cccc(N2CCN(c3nc4ccc(C)cc4n4cnnc34)CC2C)c1 (stereo unspecified)	i	x	i	35µM*	x	x
O=C(COc1ccc(Cl)cc1)NCCSCc1ccccc1Cl	i	2%	i	25µM*	7%	-1%
Cc1ccnc(NC(=O)c2cccc(NC(=O)c3ccc(Cl)c(Cl)c3)c2)c1	i	-3%	i	x	3%	x
CCOC(=O)Cc1csc(NC(=O)COc2ccc(C)cc2)n1	i	-10%	u	11µM*	u	u
Clc1ccc2c(c1)nc1n2CCCC1	i	-1%	i	4%	-52%	u
COCCCn1c(SCC(=O)NNC(=O)c2cccc(O)c2)nnc1-c1ccncc1	i	-7%	i	11%	3%	u
O=C(CSc1cccc[n+]1[O-])CSc1cccc[n+]1[O-]	i	u	u	3.5µM*	1%	u
Cc1ccc(S(=O)(=O)N2CCN(c3cnn(C)c(=O)c3Cl)CC2)cc1	i	-3%	i	-19%	-2%	-1%
CCCCC(=O)NC(c1cccc([N+](=O)[O-])c1)c1ccc2cccnc2c1O (stereo unspecified)	u	0%	i	u	5µM*	x
O=C(O)CCc1ccc(-c2ccccc2)n1-c1cccc(C(=O)O)c1	i	13%	i	23%	-2%	u
COc1cccc(C(C)(O)c2nc(-c3ccc(C)c(C)c3)cs2)c1 (stereo unspecified)	i	-14%	i	14µM*	x	x
Cc1ccc(CCNS(=O)(=O)c2cc(-c3cc(C)no3)ccc2C)cc1	i	x	i	22µM*	x	x
CCOC(=O)c1sc2nccc(N(C)C)c2c1N=CNOCc1ccccc1	i	-2%	i	u	7%	10%
O=C(NCc1ccco1)c1cc([N+](=O)[O-])ccc1N1CCCCC1	i	0%	i	14µM*	-18%	1%
CC(=O)N1CCN(c2ccc(NCc3ccco3)cc2)CC1	i	x	i	x	4.5µM*	1%
COc1ccc(-c2nc(CNS(=O)(=O)c3ccc(F)cc3)cs2)cc1	i	x	i	24%	x	x
COc1ccc(Nc2nc(N/N=C/c3ccc(N(C)C)cc3)nc(C)c2[N+](=O)[O-])cc1	i	-18%	i	-23%	3%	12%
CCCCNC(=O)c1[nH]c(C)c(C(C)=O)c1C	i	4%	i	-10%	-1%	13%
CC(C)C1C(=O)N(Cc2cn(CCC3OCCO3)nn2)CCS(=O)(=O)N1Cc1ccc(-c2ccc(Cl)cc2)cc1 (stereo unspecified)	u	u	i	35µM*	x	x
SMILES	FUS yeast rescue	aSyn yeast inh	Abeta yeast res	TDP-43 yeast inh	uPA generation	Chronic BCR inh
c1coc(CN(Cc2ccco2)c2ncnc3c2oc2ccccc23)c1	u	1%	i	20µM*	-9%	u
Clc1cccc(OCc2nc(-c3ccncc3)no2)c1	i	-7%	i	11µM*	5%	0%
CCN(CC)C(=O)CSc1nc2ccc(NC(=O)CSc3nnc(N)s3)cc2s1	10µM*	0%	i	-5%	-2%	4%
Nc1c2c(nc3sc4c(c13)CCCC4)-c1ccccc1CC2	i	-7%	i	2.5µM*	-4%	u
Cc1[nH]c2ccc(C(=O)N3CCN(c4cccc(Cl)c4)CC3)cc2c1C	u	20µM*	i	u	u	u
COC(=O)[C@@]1(Cc2ccc(F)cc2)[C@H]2c3cc(C(=O)N4CCCC4)n(CCc4c[nH]c5ccccc45)c3C[C@H]2CN1C(=O)c1ccccc1	u	-3%	i	0%	x	x
O=S(=O)(NCCc1csc(-c2ccc(F)cc2)n1)c1ccc(Cl)cc1	i	x	6.3µM*	11µM*	x	x
CC1(C)Cc2nc(Cl)c(C(N)=O)cc2CO1	i	2%	i	5%	-2%	0%
CN=c1scc(-c2ccco2)n1/N=C/c1ccc(O)c(O)c1	i	13%	i	28µM*	-16%	u
Fc1ccc(Sc2cc(Cl)c(-c3ccccc3)nn2)cc1	i	-1%	i	16µM*	-5%	10%
O=C(CN(Cc1ccccc1)S(=O)(=O)c1ccc(F)cc1)NCCC1=CCCCC1	i	11%	i	u	3%	2%
Fc1ccc(-c2nc3ccc(Br)cn3c2Cc2cccc(F)c2)cc1	i	-8%	i	16%	x	x
COc1ccc(-c2c(NC(=O)c3ccco3)oc3c(C)cccc3c2=O)cc1	i	0%	i	14µM*	5%	-1%
COc1ccc(NC(=O)c2cc3ccccc3o2)cc1OC	i	2%	i	13µM*	-4%	1%
NC(=O)N/N=C/C=C/c1ccccc1	i	-19%	i	4µM*	-2%	6%
COc1ccccc1CNC(=O)c1ccc2nc(N3CCOCC3)sc2c1	i	0%	i	22µM*	11%	u
CCOc1cccc(/C=N/NC(=O)c2cccnc2)c1O	i	7%	i	-3%	10µM*	u
Cc1nnc2c3ccccc3nc(Nc3cccc(O)c3)n12	i	x	i	35µM*	x	x
O=C(NCCc1ccccn1)c1ccc(OC(F)F)cc1	i	-12%	i	-27%[1.82 µM]	-8%	u

Screening results deposited in PubChem by National Center for Advancing Translational Sciences (NCATS).
